From PubChem BioAssay (NCI)
The panel holds about 83,000 compounds, 20% with a hit somewhere; the sample as a whole holds those more often.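 Growth was measured after 48 h exposure to one concentration of compound in 96-well plates. Values under 10 count as active.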 A number with no mark means an inactive call. Active and inactive are the calls of the source.

Assays:
Test in all cases: NCI-60 one-dose screen, 48 h (100 = growth as untreated, 0 = no growth, -100 = all killed)
Details in all cases: 10 µM unless noted
HCT-15 colon = test system: HCT-15 colon
HT29 colon = test system: HT29 colon
SNB-75 CNS = test system: SNB-75 CNS
SNB-19 CNS = test system: SNB-19 CNS
U251 CNS = test system: U251 CNS
PC-3 prostate = test system: PC-3 prostate
SK-MEL-5 melanoma = test system: SK-MEL-5 melanoma
UACC-62 melanoma = test system: UACC-62 melanoma
LOX IMVI melanoma = test system: LOX IMVI melanoma
SK-MEL-28 melanoma = test system: SK-MEL-28 melanoma

Structure (SMILES)	growth (HCT-15 colon)	growth (HT29 colon)	growth (SNB-75 CNS)	growth (SNB-19 CNS)	growth (U251 CNS)	growth (PC-3 prostate)	growth (SK-MEL-5 melanoma)	growth (UACC-62 melanoma)	growth (LOX IMVI melanoma)	growth (SK-MEL-28 melanoma)
COc1ccc(Cl)cc1NC(=O)c1cc2c([nH]1)-c1nc(NC(=O)C(C)C)sc1CC2	95.4%	87%	92.2%	110%	96.5%	87.6%	77.6%	91.7%	95%	112%
CCN(CC)C(=O)C1CCN(C(=O)c2ccccc2)CC1	104%	104%	94%	100%	101%	96.9%	101%	97.2%	96.7%	107%
CC1CCc2cc(F)cc3c(=O)c(C(=O)O)cn1c23 (stereo not given)	105%	116%	109%	93.1%	101%	96.6%	102%	92.8%	69.1%	120%
O=C(Nc1cccc([N+](=O)[O-])c1)c1ccc2ccccc2c1O	66%	93.9%	97.4%	67.6%	49.4%	51.9%	19.5%	20.4%	63.3%	93.2%
O=C(Cn1c2ccccc2c2ccncc21)N/N=C/c1c[nH]c2ccccc12	93.4%	44.2%	31%	53.4%	19.7%	78.8%	4.85% (active)	21.2%	33.3%	56.5%
COc1cc(Nc2ncccc2C(=O)Nc2nc3ccc(F)cc3s2)cc(OC)c1OC	76.2%	79.1%	73.5%	89%	58.5%	39.2%	63.9%	24.4%	57.3%	84%
c1nc(SC2=NCCN2)c2[nH]cnc2n1	57.8%	35.3%	52.7%	103%	79.4%	57.5%	79.1%	19.1%	6.53% (active)	95.4%
CCc1c(C)c2cc(-n3c(-c4ccc(OC)cc4)csc3=N)c(O)c(C)c2oc1=O	9.38% (active)	5.28% (active)	-2.92% (active)	21.7%	10.8%	12.9%	4.4% (active)	2% (active)	5.9% (active)	28.6%
Nc1ncnc2c1c(-c1ccc(Oc3ccccc3)cc1)nn2C[C@@H]1SSC[C@H]1O	70.4%	13.2%	2.29% (active)	40.6%	26.5%	55.7%	-59.6% (active)	-70.4% (active)	10.7%	31.4%
N#Cc1c2c(c(N)[nH]c1=O)C(=O)NC2(O)c1ccccc1 (stereo not given)	106%	97%	106%	114%	101%	102%	98.6%	107%	98.5%	114%
CCCCn1c(-c2cccc(OC)c2)nc2cc(OC)c(OC)cc2c1=O	103%	110%	96.1%	89.7%	96.3%	108%	97.1%	83.6%	89.2%	109%
CN(CCNCc1ccccn1)CCNCc1ccccn1	9.87% (active)	7.47% (active)	12.9%	44.7%	11%	5.04% (active)	-31.7% (active)	4.5% (active)	9.32% (active)	10.7%
COc1ccc(-n2c(-c3ccc(NC(=O)CCCl)cc3)nnc2-c2cc(OC)c(OC)c(OC)c2)cc1	41.1%	18.9%	90.9%	52%	34.4%	49.8%	48.2%	48.1%	57.1%	27.8%
O=C(c1ccccc1)[C@H]1[C@@H]2CCCN2[C@]2(C(=O)Nc3ccc(F)cc32)[C@]12C(=O)Nc1ccccc12	86.9%	89.8%	83.2%	90.8%	80.5%	65.7%	83.6%	70.7%	91.3%	92.8%
COc1ccc2c(c1)C(=O)/C(=C/c1ccc(OCC(=O)c3ccc(Cl)cc3)cc1)O2	98.8%	100%	-0.258% (active)	101%	80.9%	50.9%	131%	72.2%	40.1%	104%
O=C(Nc1ccc(-n2cc(-c3ccncc3)c(-c3ccc(O)c(Cl)c3)n2)cc1)Nc1ccc(Cl)c(C(F)(F)F)c1	9.15% (active)	47.9%	28%	27.7%	5.79% (active)	1.79% (active)	-73.6% (active)	9.18% (active)	16.6%	20.1%
O=C(Nc1cccc(-n2ccc3c(NC(=O)c4ccccc4)nccc32)c1)c1cccc(C(F)(F)F)c1	9.77% (active)	-13.2% (active)	44.6%	28.5%	7.1% (active)	33.2%	-45.4% (active)	29.6%	8.39% (active)	40.9%
C=C1C(=O)O[C@H]2[C@H]1CC/C(COC(=O)c1ccc(Cl)nc1)=C\CC[C@@]1(C)O[C@@H]21	-14.6% (active)	-6.31% (active)	74.9%	56%	44.1%	53.2%	44.8%	-25.6% (active)	-79.3% (active)	1.37% (active)
O=C1CCC(=O)N1C1CCCCC1	112%	112%	88.5%	99.9%	107%	99.8%	96.8%	97.7%	98.4%	108%
CCc1cccc(C)c1NC(=O)c1sc2nc3c(cc2c1N)CCCCC3	27.5%	8.55% (active)	6.57% (active)	26.8%	24.1%	35.5%	14.2%	30.2%	45.1%	67.6%
CN1C(=O)C2(NN=C(c3cccc4ccccc34)S2)c2ccccc21 (stereo not given)	28.3%	50.8%	73.4%	33.7%	9.26% (active)	19.7%	41.8%	17.2%	31.3%	32.4%
COc1ccc(Cl)cc1NC(=O)c1cc2c(n1C)-c1nc(NC(=O)C(C)C)sc1CC2	50.7%	66.7%	59.3%	83.1%	59.9%	60.6%	61%	83.1%	93%	95.1%
Nc1nccc2c1ccn2-c1cccc(NC(=O)c2ccc(N3CCOCC3)c(C(F)(F)F)c2)c1	9.8% (active)	-47.2% (active)	23.8%	31.9%	8.89% (active)	18%	-43.7% (active)	13.8%	5.35% (active)	47.3%
Cn1cnc([N+](=O)[O-])c1N1c2ccncc2Sc2ccncc21	99%	137%	233%	94.7%	88.7%	93.3%	91.7%	81%	78.5%	149%
CCCCCCCCCCCCCCCCCCNCc1ccc(Cl)cc1	-87.1% (active)	-94.7% (active)	-60.9% (active)	-67.6% (active)	-84.8% (active)	-89.3% (active)	11.8%	-46.7% (active)	-74.6% (active)	27.2%
